# Data as given in ChEMBL document CHEMBL1961873, “Compounds: GSK PKIS; Assays: Nanosyn kinase panel” (2012).
# How the values were obtained:
# [1] = target: Platelet-derived growth factor receptor beta (Homo sapiens) (UniProt P09619); conditions: at 1 µM;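 further: each value is a mean percent inhibition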
# [2] = target: Tyrosine-protein kinase FRK (Homo sapiens) (UniProt P42685); conditions: at 0.1 µM
# [3] = target: Tyrosine-protein kinase FRK (Homo sapiens) (UniProt P42685); conditions: at 1 µM
# [4] = target: Protein-tyrosine kinase 2-beta (Homo sapiens) (UniProt Q14289); conditions: at 0.1 µM
# [5] = target: Protein-tyrosine kinase 2-beta (Homo sapiens) (UniProt Q14289); conditions: at 1 µM
# [6] = target: Proto-oncogene tyrosine-protein kinase receptor Ret (Homo sapiens) (UniProt P07949); conditions: at 0.1 µM
# [7] = target: Proto-oncogene tyrosine-protein kinase receptor Ret (Homo sapiens) (UniProt P07949); conditions: at 1 µM
# [8] = tested on: Proto-oncogene tyrosine-protein kinase receptor Ret (Homo sapiens), P07949 [V804L]; conditions: at 0.1 µM
# [9] = tested on: Proto-oncogene tyrosine-protein kinase receptor Ret (Homo sapiens), P07949 [V804L]; conditions: at 1 µM
# [10] = tested on: Proto-oncogene tyrosine-protein kinase receptor Ret (Homo sapiens), P07949 [Y791F]; conditions: at 0.1 µM
# [11] = tested on: Proto-oncogene tyrosine-protein kinase receptor Ret (Homo sapiens), P07949 [Y791F]; conditions: at 1 µM
# [12] = target: Macrophage-stimulating protein receptor (Homo sapiens) (UniProt Q04912); conditions: at 0.1 µM
# [13] = target: Macrophage-stimulating protein receptor (Homo sapiens) (UniProt Q04912); conditions: at 1 µM
# [14] = target: Proto-oncogene tyrosine-protein kinase ROS (Homo sapiens) (UniProt P08922); conditions: at 0.1 µM
# [15] = target: Proto-oncogene tyrosine-protein kinase ROS (Homo sapiens) (UniProt P08922); conditions: at 1 µM
# [16] = target: Proto-oncogene tyrosine-protein kinase Src (Homo sapiens) (UniProt P12931); conditions: at 0.1 µM
# [17] = target: Proto-oncogene tyrosine-protein kinase Src (Homo sapiens) (UniProt P12931); conditions: at 1 µM
# [18] = target: Tyrosine-protein kinase Srms (Homo sapiens) (UniProt Q9H3Y6); conditions: at 0.1 µM
# [19] = target: Tyrosine-protein kinase Srms (Homo sapiens) (UniProt Q9H3Y6); conditions: at 1 µM
# [20] = target: Tyrosine-protein kinase SYK (Homo sapiens) (UniProt P43405); conditions: at 0.1 µM;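 further: reported percentages are mean inhibition values for SYK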
# Macrophage-stimulating protein receptor (Homo sapiens), sequence (Q04912 25-304 limits assumed): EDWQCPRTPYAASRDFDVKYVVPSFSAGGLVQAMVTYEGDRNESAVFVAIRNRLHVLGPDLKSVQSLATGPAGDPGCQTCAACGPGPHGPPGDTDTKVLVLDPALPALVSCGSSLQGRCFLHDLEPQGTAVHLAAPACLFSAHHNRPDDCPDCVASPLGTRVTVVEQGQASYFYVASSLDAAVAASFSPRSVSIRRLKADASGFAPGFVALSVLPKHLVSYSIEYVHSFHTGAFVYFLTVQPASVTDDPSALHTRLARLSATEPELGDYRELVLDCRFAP
# Macrophage-stimulating protein receptor (Homo sapiens), sequence (Q04912 310-1400 limits assumed): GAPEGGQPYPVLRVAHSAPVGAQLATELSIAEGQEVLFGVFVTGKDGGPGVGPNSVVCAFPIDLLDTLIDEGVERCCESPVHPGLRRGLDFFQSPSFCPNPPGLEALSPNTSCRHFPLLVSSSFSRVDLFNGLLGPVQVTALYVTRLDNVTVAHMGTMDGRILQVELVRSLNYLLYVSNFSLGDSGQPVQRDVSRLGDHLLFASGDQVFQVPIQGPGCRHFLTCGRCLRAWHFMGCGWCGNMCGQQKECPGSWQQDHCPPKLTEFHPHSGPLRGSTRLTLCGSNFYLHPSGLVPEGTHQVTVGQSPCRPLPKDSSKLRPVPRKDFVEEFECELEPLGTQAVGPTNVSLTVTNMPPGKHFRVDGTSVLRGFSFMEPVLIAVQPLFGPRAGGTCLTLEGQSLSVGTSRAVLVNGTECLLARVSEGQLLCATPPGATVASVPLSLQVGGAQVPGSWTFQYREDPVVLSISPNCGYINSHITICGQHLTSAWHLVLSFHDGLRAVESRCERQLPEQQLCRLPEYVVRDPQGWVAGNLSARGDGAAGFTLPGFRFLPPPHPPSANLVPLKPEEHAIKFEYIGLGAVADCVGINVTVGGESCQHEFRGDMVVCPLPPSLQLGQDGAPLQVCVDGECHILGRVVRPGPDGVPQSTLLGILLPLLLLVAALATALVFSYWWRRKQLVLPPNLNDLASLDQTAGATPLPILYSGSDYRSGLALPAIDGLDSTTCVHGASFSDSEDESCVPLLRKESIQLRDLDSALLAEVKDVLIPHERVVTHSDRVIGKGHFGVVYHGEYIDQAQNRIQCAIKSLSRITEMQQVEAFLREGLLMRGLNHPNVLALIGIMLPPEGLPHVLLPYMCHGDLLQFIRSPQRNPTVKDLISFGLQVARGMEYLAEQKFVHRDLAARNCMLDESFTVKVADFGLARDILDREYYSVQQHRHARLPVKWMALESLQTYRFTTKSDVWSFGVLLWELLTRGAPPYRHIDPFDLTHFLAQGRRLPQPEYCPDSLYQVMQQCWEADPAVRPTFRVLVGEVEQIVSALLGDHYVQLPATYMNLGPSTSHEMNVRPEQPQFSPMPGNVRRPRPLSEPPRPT
# Tyrosine-protein kinase Srms (Homo sapiens), sequence (Q9H3Y6 whole entry): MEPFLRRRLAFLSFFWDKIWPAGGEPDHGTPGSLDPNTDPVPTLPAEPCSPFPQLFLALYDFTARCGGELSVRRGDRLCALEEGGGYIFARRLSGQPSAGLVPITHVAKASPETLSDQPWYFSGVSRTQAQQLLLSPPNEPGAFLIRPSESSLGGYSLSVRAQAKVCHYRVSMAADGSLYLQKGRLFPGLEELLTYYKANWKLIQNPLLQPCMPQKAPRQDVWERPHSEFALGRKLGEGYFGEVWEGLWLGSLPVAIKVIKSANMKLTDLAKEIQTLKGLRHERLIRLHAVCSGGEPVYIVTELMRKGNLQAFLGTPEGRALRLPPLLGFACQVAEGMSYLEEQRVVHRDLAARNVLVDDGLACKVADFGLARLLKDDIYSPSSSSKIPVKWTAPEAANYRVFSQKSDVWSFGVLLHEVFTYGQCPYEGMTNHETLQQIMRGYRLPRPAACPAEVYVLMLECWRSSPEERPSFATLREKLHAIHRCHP
# Protein-tyrosine kinase 2-beta (Homo sapiens), sequence (Q14289 whole entry, looked up): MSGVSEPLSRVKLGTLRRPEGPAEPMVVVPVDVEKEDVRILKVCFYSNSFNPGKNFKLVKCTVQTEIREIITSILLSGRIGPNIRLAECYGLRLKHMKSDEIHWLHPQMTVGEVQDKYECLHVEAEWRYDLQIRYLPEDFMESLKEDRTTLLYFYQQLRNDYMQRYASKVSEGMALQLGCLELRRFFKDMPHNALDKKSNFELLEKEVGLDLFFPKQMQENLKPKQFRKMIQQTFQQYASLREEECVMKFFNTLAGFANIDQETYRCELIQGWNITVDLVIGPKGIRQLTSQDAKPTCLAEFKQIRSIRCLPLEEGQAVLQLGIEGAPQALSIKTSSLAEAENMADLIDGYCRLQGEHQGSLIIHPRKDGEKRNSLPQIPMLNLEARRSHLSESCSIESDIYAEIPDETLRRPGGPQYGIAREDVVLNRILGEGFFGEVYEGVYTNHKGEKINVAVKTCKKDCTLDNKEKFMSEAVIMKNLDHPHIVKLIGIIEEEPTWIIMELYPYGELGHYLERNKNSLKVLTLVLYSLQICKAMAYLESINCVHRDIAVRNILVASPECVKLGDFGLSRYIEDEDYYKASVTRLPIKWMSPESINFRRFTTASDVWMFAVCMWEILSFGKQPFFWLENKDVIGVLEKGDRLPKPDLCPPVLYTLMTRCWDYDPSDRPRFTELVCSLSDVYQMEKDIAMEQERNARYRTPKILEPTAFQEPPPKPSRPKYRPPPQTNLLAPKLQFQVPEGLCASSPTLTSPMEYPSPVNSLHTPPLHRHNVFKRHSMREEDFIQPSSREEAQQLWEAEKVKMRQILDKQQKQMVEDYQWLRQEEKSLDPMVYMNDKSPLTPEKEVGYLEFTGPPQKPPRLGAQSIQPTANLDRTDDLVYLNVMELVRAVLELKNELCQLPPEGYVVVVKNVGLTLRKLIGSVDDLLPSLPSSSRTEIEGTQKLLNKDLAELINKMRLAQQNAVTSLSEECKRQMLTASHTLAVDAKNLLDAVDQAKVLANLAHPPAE
# Proto-oncogene tyrosine-protein kinase receptor Ret (Homo sapiens), sequence (P07949 whole entry): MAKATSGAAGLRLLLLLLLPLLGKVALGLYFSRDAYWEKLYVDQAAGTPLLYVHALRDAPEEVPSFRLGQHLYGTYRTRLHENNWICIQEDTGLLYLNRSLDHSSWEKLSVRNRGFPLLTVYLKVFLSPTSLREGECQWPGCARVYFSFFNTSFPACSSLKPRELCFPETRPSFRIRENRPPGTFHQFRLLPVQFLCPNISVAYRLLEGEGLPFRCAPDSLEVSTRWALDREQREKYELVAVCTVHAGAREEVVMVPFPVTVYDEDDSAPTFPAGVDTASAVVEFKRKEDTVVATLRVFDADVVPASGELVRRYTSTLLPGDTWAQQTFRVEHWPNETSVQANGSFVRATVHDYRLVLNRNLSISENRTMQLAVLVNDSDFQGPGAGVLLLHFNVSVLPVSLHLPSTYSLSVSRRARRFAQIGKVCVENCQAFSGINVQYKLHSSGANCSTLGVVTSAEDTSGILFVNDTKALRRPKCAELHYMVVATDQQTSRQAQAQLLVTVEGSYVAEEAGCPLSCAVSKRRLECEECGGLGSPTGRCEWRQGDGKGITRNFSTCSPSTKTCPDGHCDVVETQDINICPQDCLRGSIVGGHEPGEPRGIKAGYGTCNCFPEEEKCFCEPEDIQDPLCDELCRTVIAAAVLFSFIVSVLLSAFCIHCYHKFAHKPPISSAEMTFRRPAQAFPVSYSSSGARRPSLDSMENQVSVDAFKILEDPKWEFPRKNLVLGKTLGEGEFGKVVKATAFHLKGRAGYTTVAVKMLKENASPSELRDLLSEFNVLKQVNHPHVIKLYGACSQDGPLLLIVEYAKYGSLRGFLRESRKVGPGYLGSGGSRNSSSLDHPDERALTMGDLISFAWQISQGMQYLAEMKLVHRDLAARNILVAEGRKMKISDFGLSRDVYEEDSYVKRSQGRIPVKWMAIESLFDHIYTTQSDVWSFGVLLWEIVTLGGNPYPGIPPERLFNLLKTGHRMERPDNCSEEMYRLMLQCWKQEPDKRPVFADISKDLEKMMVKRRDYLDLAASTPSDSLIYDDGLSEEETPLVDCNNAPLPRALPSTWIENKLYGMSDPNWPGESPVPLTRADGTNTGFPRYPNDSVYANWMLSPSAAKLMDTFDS
# Tyrosine-protein kinase FRK (Homo sapiens), sequence (P42685 whole entry): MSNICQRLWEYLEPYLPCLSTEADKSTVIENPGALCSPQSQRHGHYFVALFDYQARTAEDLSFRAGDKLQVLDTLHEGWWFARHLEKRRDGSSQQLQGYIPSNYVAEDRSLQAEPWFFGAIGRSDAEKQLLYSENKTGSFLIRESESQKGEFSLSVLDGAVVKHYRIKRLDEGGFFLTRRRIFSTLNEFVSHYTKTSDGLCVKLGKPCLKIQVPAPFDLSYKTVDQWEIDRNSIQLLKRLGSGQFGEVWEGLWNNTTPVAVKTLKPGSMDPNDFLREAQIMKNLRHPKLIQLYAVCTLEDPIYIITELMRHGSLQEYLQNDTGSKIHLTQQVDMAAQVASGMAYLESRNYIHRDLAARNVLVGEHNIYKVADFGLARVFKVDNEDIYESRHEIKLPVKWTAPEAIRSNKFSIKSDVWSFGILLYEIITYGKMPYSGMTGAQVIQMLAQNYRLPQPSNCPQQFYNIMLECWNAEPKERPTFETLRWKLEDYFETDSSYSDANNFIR
# Proto-oncogene tyrosine-protein kinase receptor Ret (Homo sapiens), P07949 [Y791F], sequence (P07949 whole entry Y791F): as the sequence (P07949 whole entry) above, with Y791F counted along it
# Proto-oncogene tyrosine-protein kinase Src (Homo sapiens), sequence (P12931 2-536 limits assumed): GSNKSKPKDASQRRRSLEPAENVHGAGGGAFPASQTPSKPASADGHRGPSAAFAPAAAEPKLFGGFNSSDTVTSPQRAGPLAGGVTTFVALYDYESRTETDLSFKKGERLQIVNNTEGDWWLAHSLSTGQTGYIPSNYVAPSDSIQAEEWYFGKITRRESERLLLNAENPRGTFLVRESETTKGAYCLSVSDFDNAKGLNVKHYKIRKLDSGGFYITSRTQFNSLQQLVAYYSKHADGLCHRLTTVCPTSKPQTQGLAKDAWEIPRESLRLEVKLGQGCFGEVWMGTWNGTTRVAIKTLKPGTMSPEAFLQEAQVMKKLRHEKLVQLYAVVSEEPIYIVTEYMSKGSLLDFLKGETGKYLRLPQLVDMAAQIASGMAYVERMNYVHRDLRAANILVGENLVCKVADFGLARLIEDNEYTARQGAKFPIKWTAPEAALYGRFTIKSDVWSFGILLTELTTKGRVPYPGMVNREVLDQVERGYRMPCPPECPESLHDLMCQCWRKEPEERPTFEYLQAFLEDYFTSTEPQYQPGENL
SMILES,inhibition [1],inhibition [2],inhibition [3],inhibition [4],inhibition [5],inhibition [6],inhibition [7],inhibition [8],inhibition [9],inhibition [10],inhibition [11],inhibition [12],inhibition [13],inhibition [14],inhibition [15],inhibition [16],inhibition [17],inhibition [18],inhibition [19],inhibition [20]
CN(C)CCOc1ccc(-c2cc(-c3ccc4c(c3)CCC4=NO)c(-c3ccncc3)o2)cc1,9.14%,-1.02%,0.49%,-7.75%,0.57%,3.54%,1.85%,0.61%,1.37%,-1.98%,9.08%,-0.03%,22.4%,-1.28%,0.64%,1.1%,2.61%,3%,3.76%,0.85%
NS(=O)(=O)c1ccc(N/N=C2\C(=O)Nc3ccc(-c4cnco4)cc32)cc1,50.4%,1.59%,1.95%,9.59%,19.7%,7.98%,29%,15%,54%,8.71%,31.9%,7.46%,4.84%,6.83%,9.22%,3.76%,20.5%,0.38%,0.29%,0.72%
CCc1ccc(Oc2nccc(-c3c(-c4ccc(F)cc4)ncn3C3CCNCC3)n2)cc1,13.8%,0.83%,-0.45%,-1.83%,2.07%,3.04%,7.38%,3.58%,4.57%,4%,8.79%,3.67%,2.97%,6.34%,6.93%,10.2%,10%,-0.71%,-0.39%,0.89%
CCc1cccc(CC)c1/C=C/c1cncc(C(=O)NC)c1,9.24%,0.72%,2.05%,4.52%,5.62%,6.73%,7.18%,,3.16%,5.49%,2.43%,-0.25%,6%,2.24%,4.93%,2.97%,10.2%,0.35%,-0.17%,-3.77%
Fc1ccc(-c2ncn(CCCN3CCOCC3)c2-c2ccncc2)cc1,6.02%,0.05%,-1.57%,0.29%,-0.89%,0.8%,2.72%,-0.64%,0.11%,2.85%,7.08%,-2.7%,0.97%,2.12%,4.63%,3.31%,1.01%,-3.46%,-3.16%,2.97%
Fc1ccc(-c2c(-c3ccncc3)nc3n2CCS3)cc1,5.75%,1.6%,2.05%,10.7%,4.18%,1.13%,7.86%,3.1%,6.64%,3.14%,7.69%,7.82%,5.85%,2.1%,8.26%,-3.16%,9.68%,,0.79%,0.99%
COc1ccc2cc(-c3c(-c4ccncc4)nc(-c4ccc(S(C)(=O)=O)cc4C)n3C)ccc2c1,13.2%,3.55%,2.3%,12.8%,12.4%,4.93%,22.2%,2.68%,4.41%,3.67%,26.6%,0.23%,-0.19%,6.07%,8.9%,3.38%,11.2%,1.11%,5.61%,0.01%
NC(=O)c1ccc(Oc2nccc(-c3c(-c4ccc(F)cc4)ncn3C3CCNCC3)n2)cc1,6.41%,2.8%,4.67%,-0.03%,10.9%,1.55%,2.99%,2.2%,5.79%,3.11%,3.63%,4.31%,6.11%,9.43%,7.5%,13%,13.6%,-3.65%,-3.42%,-0.16%
O=C1Nc2ccccc2/C1=C/Nc1ccc(-n2cncn2)cc1,33.4%,2.78%,3.04%,11.7%,24.7%,15.4%,48.6%,20.2%,67.3%,12.9%,53.2%,7.27%,6.25%,6.51%,8.39%,9.95%,19.2%,0.3%,-0.18%,-1.28%
COc1cc(C)c(N(C)C(=O)CN(C)C)cc1Nc1nc(Nc2cccc(F)c2C(N)=O)c2cc[nH]c2n1,2.38%,-0.14%,1.16%,14.7%,45.8%,6.8%,3.71%,8.2%,4.18%,3.57%,0.99%,5.06%,8.44%,15.3%,51.2%,3.62%,5.62%,-0.25%,-1.33%,-0.33%
COc1cc(Nc2ncc3c(C)nc(-c4cccc(Oc5ccccc5)c4)n3n2)cc(OC)c1OC,10.4%,0.9%,0.75%,5.25%,6.67%,4.22%,29.1%,8.26%,43%,3.87%,12.9%,2.03%,2.13%,13.1%,14.7%,-4.09%,21.7%,0.72%,-0.11%,0.87%
Nc1nccc(-c2c(-c3ccc(F)cc3)ncn2C2CCC(O)CC2)n1 (stereo not given),30.3%,-0.89%,5.08%,-2.8%,2.44%,3.09%,19.3%,0.11%,5.11%,3.7%,25.2%,3.96%,13.3%,28.6%,76.4%,0.34%,18.3%,-0.15%,2.5%,-1.99%
NCc1ccc(-n2c(-c3nonc3N)nc3cnccc32)cc1,37.3%,1.83%,1.83%,11.2%,9.24%,5.69%,7.7%,7.22%,9.65%,7.37%,7.16%,2.95%,2.64%,15.3%,33%,9.83%,9.77%,-2.58%,-2.9%,-3.99%
COc1ccc2ncn(-c3cc(O[C@H](C)c4ccccc4Cl)c(C(N)=O)s3)c2c1,18.7%,3.26%,4.73%,6.17%,9.58%,,9.64%,2.37%,7.27%,5.2%,8.71%,2.64%,3.04%,6.54%,10.9%,6.13%,5.73%,-3.68%,-2.35%,-1.79%
Cc1nnc(-c2ccc(C)c(-c3ccc(C(=O)NCc4ccc(Cl)cc4)cc3)c2)o1,3.27%,1.52%,2.43%,6.59%,10.6%,8.83%,2.3%,2.03%,2.91%,1.1%,7.75%,1.1%,2.52%,4.75%,7.75%,-1.25%,7.15%,-2.08%,-0.92%,-5.79%
CCC(=O)Nc1ccc(C)c(-c2ccc(C(=O)NCC3CC3)cc2)c1,0.71%,2.5%,2.55%,11.8%,6.44%,7.45%,6.85%,1.64%,2.22%,4.76%,6.48%,9.18%,7.8%,,3.11%,6.28%,6.57%,-0.92%,-1.83%,3.61%
Cc1ccc(C(=O)NC(C)C)cc1-c1ccc(C(=O)NCC2CC2)cc1,2.4%,0.01%,-0.89%,-7.76%,,2.09%,0.64%,-0.26%,-0.17%,-0.71%,-0.37%,-4.49%,0.06%,-1.39%,0.55%,-4.72%,-6.71%,-2.42%,2.24%,-0.72%
COc1ccc2cc(-c3c(-c4ccncc4)nc(-c4ccc([S+](C)[O-])cc4C)n3C)ccc2c1 (stereo not given),5.35%,-0.28%,-0.05%,-4.54%,-2.74%,2.66%,22.2%,1.07%,2.78%,2%,28.3%,3.56%,4.22%,2.09%,6.31%,2.64%,3.54%,1.97%,6.78%,-0.12%
Fc1ccc(-c2ncn(C3CCNCC3)c2-c2ccnc(Oc3ccc(F)c(F)c3)n2)cc1,10.6%,2.06%,2.77%,4.15%,11.9%,3.19%,7.38%,4.74%,11.2%,7.7%,9.54%,4.15%,2.54%,5.19%,4.41%,5.82%,7.25%,-3.17%,-3.06%,-1.2%
O=C(Nc1n[nH]c2cc(-c3cc(F)ccc3F)ccc12)C1CC1,14.1%,2.44%,0.71%,9.57%,10.3%,6.14%,10.3%,3.33%,2.9%,7.68%,11.5%,4.71%,1.65%,5.51%,5.37%,-1.08%,8.62%,-0.64%,-2.57%,-7.24%
N#Cc1ccc(Oc2nccc(-c3c(-c4ccc(F)cc4)ncn3C3CCNCC3)n2)cc1,5.37%,2.75%,4.03%,6.64%,13.4%,6.33%,4.32%,3.48%,4.02%,6.66%,9.04%,5.63%,4.9%,5%,7.93%,7.01%,6.12%,-3.21%,-3.22%,-0.77%
O=C(Nc1n[nH]c2cc(-c3ccccc3)ccc12)C1CC1,13.3%,2.92%,2.17%,11.3%,7.93%,4.67%,5.93%,1.54%,0.17%,4.42%,10.6%,3.18%,5.31%,6.26%,7.64%,0.33%,10.7%,-0.84%,3.11%,-3.33%
